Measurements published in PubChem BioAssay (Tox21).
Inconclusive results are not listed. Activity calls are given as the source filed them. Unless noted, calls follow the shape of the dose curve; as a rule, active = well fitted curve in the direction sought with a large enough effect in the repeat runs; inconclusive = weak or mixed curves; inactive = no such curve, though single readings can be large; an effect the other way counts as inactive or inconclusive.

Tests used:
[1] = qHTS assay to identify small molecule agonists of the peroxisome proliferator-activated receptor delta (PPARd) signaling pathway - cell viability counter screen (AID 743211); also: nearly all actives have a fitted effect of over 55% in size
How it was run: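 Following 5 h plating at 37 C and 5% CO2, PPARd UAS-bla HEK293H cells took up test compounds for 17 h. Viability was quantified by luminescence 30 min after CellTiter-Glo addition at room temperature.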

[2] = molecular target: Peroxisome proliferator-activated receptor delta (Homo sapiens) (UniProt Q03181); test: qHTS assay to identify small molecule agonists of the peroxisome proliferator-activated receptor delta (PPARd) signaling pathway (AID 743212; calls by dose curve)
How it was run: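 Tox21 library screened in GeneBLAzer PPARd UAS-bla HEK293H cells. After compound treatment at 37 C, a FRET-based beta-lactamase substrate was applied for 2 h and fluorescence recorded.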

[3] = molecular target: Peroxisome proliferator-activated receptor delta (Homo sapiens) (UniProt Q03181); test: qHTS assay to identify small molecule antagonists of the peroxisome proliferator-activated receptor delta (PPARd) signaling pathway (AID 743215; active = well fitted inhibition curve with a large enough effect in the signal ratio in the repeat runs, not every such curve was filed as active; the % refers to the signal ratio;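 also: cells stimulated with agonist L165041 at 300 nM final during compound exposure; series mostly up to about 62 µM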)
How it was run: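 Screen format: qHTS, antagonist mode. HEK293H PPARd-bla cells received compound and 300 nM L165041 (final), 17 h, 37 C. Beta-lactamase detected via FRET substrate fluorescence, 2 h, room temperature.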

[4] = qHTS assay to identify small molecule agonists of the farnesoid-X-receptor (FXR) signaling pathway - cell viability counter screen (AID 743218); also: nearly all actives have a fitted effect of over 45% in size
How it was run: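 Same-well cytotoxicity check on FXR-UAS-bla HEK 293T cells: 5 h attachment, 16 h compound at 37 C, CellTiter-Glo luminescence read at room temperature after 30 min.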

[5] = molecular target: Bile acid receptor (Homo sapiens) (UniProt Q96RI1); test: qHTS assay to identify small molecule agonists of the farnesoid-X-receptor (FXR) signaling pathway (AID 743220; active = well fitted activation curve with a large enough effect in the signal ratio in the repeat runs, not every such curve was filed as active; the % refers to the signal ratio; also: potency is read from the fitted curve at half-maximal effect)
How it was run: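 FXR-UAS-bla HEK 293T cells carrying a UAS-driven beta-lactamase reporter were plated for 5 h at 37C/5% CO2, then exposed to DMSO-dissolved Tox21 10K compounds for 16 h at 37C. A LiveBLAzer B/G FRET substrate was loaded for 2 h at room temperature before fluorescence reading.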

[6] = qHTS assay to identify small molecule antagonists of the farnesoid-X-receptor (FXR) signaling pathway - cell viability counter screen (AID 743221; active = well fitted cell-killing curve with a large enough effect in the repeat runs, not every such curve was filed as active; also: nearly all actives have a fitted effect of over 50% in size)
How it was run: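 Compound effects on cell number were measured as CellTiter-Glo luminescence in HEK 293T cells expressing FXR-UAS-bla, after 16 h at 37 C with 50 uM CDCA (final).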

[7] = molecular target: Vitamin D3 receptor (Homo sapiens) (UniProt P11473); test: qHTS assay to identify small molecule antagonists of the vitamin D receptor (VDR) signaling pathway (AID 743223; active = well fitted inhibition curve with a large enough effect in the signal ratio in the repeat runs, not every such curve was filed as active; the % refers to the signal ratio)
How it was run: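 Beta-lactamase activity in VDR-bla cells is measured by FRET substrate fluorescence (2 h, room temperature) after cells spend 16 h at 37C with test compound and 3 nM final 1alpha,25-dihydroxyvitamin D3.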

[8] = qHTS assay to identify small molecule agonists of the NFkB signaling pathway - cell viability counter screen (AID 1159515; calls by dose curve; also: series mostly up to about 61 µM; nearly all actives have a fitted effect of over 55% in size)
How it was run: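 Counter screen run alongside the NFkB-bla agonist assay: ME-180 reporter cells exposed to compounds for 5 hr, then lysed with CellTiter-Glo in the same wells. Luminescence, read after 30 min, reflects viable cells.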

[9] = qHTS assay to identify small molecule agonists of the endoplasmic reticulum stress response signaling pathway (AID 1159516; active = well fitted activation curve with a large enough effect in the signal ratio in the repeat runs, not every such curve was filed as active; the % refers to the signal ratio)
How it was run: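 For this screen, HeLa cells stably carrying beta-lactamase under the ER stress response element received test compounds, positive controls or DMSO for 5 hr at 37 C; B/G FRET substrate was then added and dual-wavelength emission recorded.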

[10] = qHTS assay to identify small molecule agonists of the endoplasmic reticulum stress response signaling pathway - cell viability counter screen (AID 1159517; calls by dose curve; also: series mostly up to about 61 µM; nearly all actives have a fitted effect of over 50% in size)
How it was run: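 In parallel with the ESRE reporter read, cytotoxicity was scored by CellTiter-Glo luminescence (30 min, room temperature) on HeLa ESRE-bla cells dosed for 5 hr.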

[11] = qHTS assay to identify small molecule antagonists of the retinoid-related orphan receptor gamma (ROR-gamma) signaling pathway - cell viability counter screen (AID 1159520); also: nearly all actives have a fitted effect of over 50% in size
How it was run: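 Tet-on ROR gamma CHO cells were given compounds for 2 hr, then doxycycline hyclate at 1 uM final, and incubated 16 hr at 37 C. Viability was measured as ATP content by CellTiter-Glo luminescence.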

[12] = molecular target: Nuclear receptor ROR-gamma (Homo sapiens) (UniProt P51449); test: qHTS assay to identify small molecule antagonists of the retinoid-related orphan receptor gamma (ROR-gamma) signaling pathway (AID 1159521; also: nearly all actives have a fitted effect of over 50% in size; also: potency is read from the fitted curve at half-maximal effect)
How it was run: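 Screening format: cell-based luciferase reporter in CHO cells with doxycycline-inducible RORγ. Compound pre-exposure lasts 2 h, doxycycline is 1 uM final, induction runs 16 h at 37 C, and ONE-Glo luminescence is read.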

[13] = qHTS assay to identify small molecule agonists of the AP-1 signaling pathway - cell viability counter screen (AID 1159525; calls by dose curve; also: nearly all actives have a fitted effect of over 55% in size)
How it was run: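 Same-well cytotoxicity counter screen of the Tox21 10K library in ME-180 cells. The readout is ATP-dependent luminescence after 5 h compound treatment. Data are normalised to DMSO and tetra n-octyl ammonium bromide controls.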

[14] = molecular target: Retinoic acid receptor RXR-alpha (Homo sapiens) (UniProt P19793); test: qHTS assay to identify small molecule agonists of the RXR signaling pathway (AID 1159527; calls by dose curve; also: nearly all actives have a fitted effect of over 35% in size)
How it was run: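 Fluorescence ratio readout (460 vs 530 nm) from GeneBLAzer RXR-alpha HEK 293T cells after 16 hr compound treatment; cells seeded 5 hr beforehand in low-serum, charcoal-stripped medium.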

[15] = qHTS assay to identify small molecule antagonists of the peroxisome proliferator-activated receptor delta (PPARd) signaling pathway - cell viability counter screen (AID 743213); also: nearly all actives have a fitted effect of over 50% in size
How it was run: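 PPARd-bla HEK293H cells were treated with compounds plus agonist L165041 (300 nM final) for 17 h at 37 C. Viability was then read in the same wells by CellTiter-Glo luminescence after 30 min at room temperature.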

[16] = molecular target: Bile acid receptor (Homo sapiens) (UniProt Q96RI1); test: qHTS assay to identify small molecule antagonists of the farnesoid-X-receptor (FXR) signaling pathway (AID 743217; active = well fitted inhibition curve with a large enough effect in the signal ratio in the repeat runs, not every such curve was filed as active; the % refers to the signal ratio)
How it was run: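 Quantitative HTS, beta-lactamase reporter format: FXR-UAS-bla HEK 293T cells co-treated 16 h at 37 °C with compounds and 50 uM final chenodeoxycholic acid, then read by B/G FRET fluorescence.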

[17] = qHTS assay to identify small molecule agonists of the vitamin D receptor (VDR) signaling pathway - cell viability counter screen (AID 743224); also: nearly all actives have a fitted effect of over 50% in size; also: potency is read from the fitted curve at half-maximal effect
How it was run: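 Counter screen for cytotoxicity: VDR-bla cells at 2,000 cells/well, 16 h compound exposure, then CellTiter-Glo luminescence after the beta-lactamase measurement.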

[18] = qHTS assay to identify small molecule agonists of the AP-1 signaling pathway (AID 1159526; calls by dose curve)
[19] = qHTS assay to identify small molecule antagonists of the vitamin D receptor (VDR) signaling pathway - cell viability counter screen (AID 743225); also: nearly all actives have a fitted effect of over 50% in size
How it was run: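 In this counter screen, VDR-bla HEK 293T cells receive test compound plus 3 nM final calcitriol for 16 h at 37C. Room-temperature steps of 2 h with the beta-lactamase substrate, then 30 min with CellTiter-Glo, precede the luminescence read.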

[20] = molecular target: Vitamin D3 receptor (Homo sapiens) (UniProt P11473); test: qHTS assay to identify small molecule agonists of the vitamin D receptor (VDR) signaling pathway (AID 743222; calls by dose curve)
How it was run: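 Using LiveBLAzer B/G FRET detection, agonism was scored in VDR-bla cells exposed overnight (16 h, 37C) to DMSO-dissolved compounds; substrate incubation was 2 h at room temperature.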

Measured: Potency

Chain of Bile acid receptor (Homo sapiens) (Q96RI1 whole entry, looked up): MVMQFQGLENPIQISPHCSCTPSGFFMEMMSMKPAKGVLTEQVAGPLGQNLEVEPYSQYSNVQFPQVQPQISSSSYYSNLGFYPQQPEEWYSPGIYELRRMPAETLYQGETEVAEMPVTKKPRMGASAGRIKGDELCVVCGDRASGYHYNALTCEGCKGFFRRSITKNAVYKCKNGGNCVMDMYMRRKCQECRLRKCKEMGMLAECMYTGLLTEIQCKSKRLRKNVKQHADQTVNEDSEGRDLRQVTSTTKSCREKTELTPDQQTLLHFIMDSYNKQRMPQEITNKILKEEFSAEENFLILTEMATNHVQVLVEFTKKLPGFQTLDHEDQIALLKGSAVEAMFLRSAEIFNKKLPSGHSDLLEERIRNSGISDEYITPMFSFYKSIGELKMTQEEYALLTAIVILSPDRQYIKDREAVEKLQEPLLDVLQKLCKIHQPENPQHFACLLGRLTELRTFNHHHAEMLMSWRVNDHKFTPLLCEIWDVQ
Chain of Vitamin D3 receptor (Homo sapiens) (P11473 whole entry, looked up): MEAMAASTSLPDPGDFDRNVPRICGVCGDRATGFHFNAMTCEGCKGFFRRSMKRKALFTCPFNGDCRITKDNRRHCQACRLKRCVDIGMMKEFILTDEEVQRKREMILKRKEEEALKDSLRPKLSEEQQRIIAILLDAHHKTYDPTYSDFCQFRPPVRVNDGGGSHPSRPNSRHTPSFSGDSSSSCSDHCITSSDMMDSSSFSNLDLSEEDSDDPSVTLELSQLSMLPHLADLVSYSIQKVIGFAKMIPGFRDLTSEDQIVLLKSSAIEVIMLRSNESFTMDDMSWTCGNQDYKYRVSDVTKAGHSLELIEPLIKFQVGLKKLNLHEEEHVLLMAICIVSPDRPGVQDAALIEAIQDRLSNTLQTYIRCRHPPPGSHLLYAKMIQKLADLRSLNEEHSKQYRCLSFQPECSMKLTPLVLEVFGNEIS
Chain of Retinoic acid receptor RXR-alpha (Homo sapiens) (P19793 whole entry, looked up): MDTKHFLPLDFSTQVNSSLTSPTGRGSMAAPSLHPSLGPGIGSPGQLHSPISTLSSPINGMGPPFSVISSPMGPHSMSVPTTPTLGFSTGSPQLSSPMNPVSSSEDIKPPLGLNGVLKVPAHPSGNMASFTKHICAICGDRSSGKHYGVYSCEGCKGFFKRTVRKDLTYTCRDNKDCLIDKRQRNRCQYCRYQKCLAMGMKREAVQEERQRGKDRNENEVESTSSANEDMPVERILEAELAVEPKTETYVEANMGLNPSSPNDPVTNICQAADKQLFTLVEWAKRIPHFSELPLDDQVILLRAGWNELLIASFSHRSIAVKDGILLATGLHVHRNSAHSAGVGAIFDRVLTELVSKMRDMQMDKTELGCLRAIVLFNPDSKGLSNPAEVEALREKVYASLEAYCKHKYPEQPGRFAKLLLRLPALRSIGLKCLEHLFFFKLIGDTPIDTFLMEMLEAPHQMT
Chain of Peroxisome proliferator-activated receptor delta (Homo sapiens) (Q03181 whole entry, looked up): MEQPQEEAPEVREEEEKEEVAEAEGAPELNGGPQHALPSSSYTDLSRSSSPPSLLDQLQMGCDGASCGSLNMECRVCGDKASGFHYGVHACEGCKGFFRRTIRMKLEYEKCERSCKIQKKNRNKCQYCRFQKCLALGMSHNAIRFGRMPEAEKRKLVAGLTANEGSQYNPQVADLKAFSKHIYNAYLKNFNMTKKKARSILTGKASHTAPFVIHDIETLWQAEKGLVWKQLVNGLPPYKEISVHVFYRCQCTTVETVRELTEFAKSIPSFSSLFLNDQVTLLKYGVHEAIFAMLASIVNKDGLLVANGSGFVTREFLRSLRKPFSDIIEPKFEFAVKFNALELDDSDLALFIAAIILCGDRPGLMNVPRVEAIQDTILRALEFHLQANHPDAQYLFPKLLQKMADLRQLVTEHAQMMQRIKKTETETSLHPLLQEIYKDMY

O=c1c2ccccc2c(=O)c2c1cc(Cl)c1[nH]c3c([nH]c12)c(Cl)cc1c(=O)c2ccccc2c(=O)c13
inactive: [1] | [2] | [3] | [4] | [5] | [6] | [7] | [8] | [9] | [10] | [11] | [12] | [13] | [14]

NC1CCC(CC2CCC(N)CC2)CC1 (stereo unspecified)
inactive: [1] | [2] | [15] | [3] | [16] | [5] | [6] | [17] | [8] | [9] | [10] | [11] | [12] | [13] | [18]

C=Cc1cccc(CCl)c1
inactive: [15] | [4] | [5] | [6] | [17] | [19] | [8] | [9] | [10] | [11] | [12] | [13] | [18]

COP(=O)(OC)O/C(=C\Cl)c1cc(Cl)c(Cl)cc1Cl
active: [12] 38.6 µM
inactive: [1] | [5] | [8] | [9] | [10] | [11] | [13]

ClC1=C(Cl)[C@]2(Cl)[C@@H]3[C@H]4C[C@H]([C@@H]5O[C@H]45)[C@@H]3[C@@]1(Cl)C2(Cl)Cl
active: [17] 43.6 µM | [12] 27.3 µM
inactive: [7] | [19] | [8] | [9] | [10] | [11] | [13]

CC#C[C@]1(O)CC[C@H]2[C@@H]3C[C@H](C)C4=CC(=O)CC[C@]4(C)[C@H]3CC[C@@]21C
active: [12] 26.6 µM
inactive: [1] | [15] | [4] | [5] | [6] | [19] | [8] | [9] | [10] | [11] | [13]

Nc1ccc(Cl)cc1C(=O)c1ccccc1F
inactive: [1] | [2] | [3] | [5] | [6] | [17] | [8] | [9] | [10] | [11] | [12] | [13]

CC(C)Br
inactive: [1] | [15] | [16] | [5] | [20] | [7] | [17] | [19] | [8] | [9] | [10] | [11] | [12] | [13]

CC1=C2C[C@H]3[C@@H](CC=C4C[C@@H](O)CC[C@@]43C)[C@@H]2CC[C@]12O[C@@H]1C[C@H](C)CN[C@H]1[C@H]2C
active: [5] 10.7 µM | [12] 8.41 µM
inactive: [3] | [16] | [6] | [20] | [7] | [19] | [8] | [9] | [10] | [11] | [13]

CNC(=O)O/N=C(\C)C(C)S(C)(=O)=O (stereo unspecified)
inactive: [1] | [2] | [3] | [4] | [5] | [20] | [7] | [19] | [8] | [9] | [10] | [11] | [12] | [13]

CSSC
inactive: [1] | [2] | [15] | [3] | [4] | [6] | [20] | [7] | [17] | [19] | [8] | [9] | [10] | [11] | [12] | [13]

CSC(C)(C)/C=N/O
inactive: [2] | [3] | [4] | [6] | [20] | [7] | [17] | [8] | [9] | [10] | [11] | [12] | [13] | [18]

COC(=O)c1ccccc1S(=O)(=O)NC(=O)Nc1nc(C)nc(OC)n1
inactive: [1] | [2] | [15] | [3] | [16] | [5] | [6] | [20] | [17] | [19] | [8] | [9] | [10] | [11] | [13] | [18] | [14]

Clc1ccc(C2(Cn3cncn3)OCCO2)c(Cl)c1
inactive: [1] | [2] | [15] | [3] | [4] | [6] | [19] | [8] | [9] | [10] | [11] | [12] | [13] | [18]

O=C(N[C@@H]1N=C(c2ccccc2F)c2cccc3c2N(CC3)C1=O)c1cc2ccccc2[nH]1
inactive: [1] | [2] | [4] | [6] | [7] | [17] | [19] | [8] | [9] | [10] | [11] | [12] | [13] | [14]

c1ccc(Nc2ccc(Nc3ccccc3)cc2)cc1
inactive: [2] | [3] | [5] | [6] | [20] | [7] | [19] | [8] | [9] | [10] | [11] | [12]

Cc1ccc(C)c2ccccc12
inactive: [1] | [2] | [15] | [3] | [4] | [5] | [7] | [19] | [8] | [9] | [10] | [11] | [12] | [13] | [18]

O=[N+]([O-])c1cccc2cccc([N+](=O)[O-])c12
inactive: [1] | [2] | [16] | [4] | [5] | [6] | [20] | [7] | [17] | [19] | [8] | [9] | [10] | [11] | [12] | [18] | [14]

COc1cnc(OC)n2nc(NS(=O)(=O)c3c(OCC(F)F)cccc3C(F)(F)F)nc12
inactive: [1] | [2] | [15] | [3] | [17] | [19] | [8] | [9] | [10] | [11] | [12] | [13] | [18]
